Experimental data reported in PubChem BioAssay AID1159580 (chemical genetic matrix, 2015).
Values joined by “and” are separate entries in the source; they are usually repeats but may differ in a detail not shown here. Equal entries are not always repeated. Out of some 5,500 compounds screened, about 2,000 (36%) were called active. Another 18% or so got no clear call; they are omitted. Cut-off read from the data, not from the text of the source: active = normalized growth mostly below about 0.91 (no sharp cut-off); inconclusive = no clear call, values can overlap the other calls; inactive = mostly above about 0.92. Some of the results follow.

Assay: chemical genetic growth profiling, strain panel (AID 1159580);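 note: tested at 20 µM; growth read once vehicle control cultures reached saturation at 30 °C; 1 = growth at the plate median or of vehicle wells; lower values mean less growth of the strain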
Details: S. cerevisiae deletion strains, growth OD

Measured: normalized growth

O=C(CCCN1CCC2(CC1)C(=O)NCN2c1ccccc1)c1ccc(F)cc1
inactive: locus YAL021C, strain ccr4, active compounds read low 0.956 | locus YAL026C, strain drs2, active compounds read low 0.981 | locus YAL030W, strain snc1, active compounds read low 0.983 | locus YAL040C, strain CLN3, active compounds read low 0.989 | locus YBL061C, strain skt5, active compounds read low 0.979 | locus YBR009C, strain hhf1, active compounds read low 1.02 | locus YBR021W, strain FUR4, active compounds read low 1 | locus YBR023C, strain chs3, active compounds read low 0.995 | locus YBR171W, strain sec66, active compounds read low 0.965 | locus YBR229C, strain ROT2, active compounds read low 0.964 | locus YBR231C, strain swc5, active compounds read low 1.04 | locus YBR279W, strain paf1, active compounds read low 0.983 | locus YCL016C, strain dcc1, active compounds read low 0.975 | locus YCL029C, strain bik1, active compounds read low 0.995 | locus YCL061C, strain MRC1 (second series), active compounds read low 0.999 | locus YCL061C, strain MRC1, active compounds read low 0.981 | locus YCL069W, strain vba3, active compounds read low 0.98 | locus YCR088W, strain abp1, active compounds read low 0.982 | locus YDL005C, strain med2, active compounds read low 0.961 | locus YDL035C, strain GPR1, active compounds read low 0.992 | locus YDL040C, strain nat1, active compounds read low 0.982 | locus YDL074C, strain BRE1, active compounds read low 0.972 | locus YDL101C, strain DUN1, active compounds read low 0.984 | locus YDL134C, strain PPH21, active compounds read low 1.01 | locus YDL185W, strain tfp1, active compounds read low 0.969 | locus YDL192W, strain arf1, active compounds read low 0.997 | locus YDR001C, strain nth1, active compounds read low 0.979 | locus YDR069C, strain doa4, active compounds read low 0.946 | locus YDR101C, strain arx1, active compounds read low 0.988 | locus YDR137W, strain rgp1, active compounds read low 0.993 | locus YDR150W, strain NUM1, active compounds read low 0.996 | locus YDR159W, strain sac3, active compounds read low 0.998 | locus YDR162C, strain NBP2, active compounds read low 0.999 | locus YDR195W, strain ref2 1.01 | locus YDR297W, strain sur2, active compounds read low 0.981 | locus YDR318W, strain mcm21, active compounds read low 0.993 | locus YDR334W, strain swr1, active compounds read low 0.969 | locus YDR335W, strain msn5, active compounds read low 0.966 | locus YDR363W, strain ESC2, active compounds read low 0.999 | locus YDR388W, active compounds read low 0.996 | locus YDR392W, strain spt3, active compounds read low 0.881 | locus YDR502C, strain sam2, active compounds read low 0.989 | locus YEL003W, strain gim4, active compounds read low 0.991 | locus YEL037C, strain rad23, active compounds read low 0.983 | locus YEL061C, strain CIN8 (second series), active compounds read low 0.992 | locus YEL061C, strain CIN8, active compounds read low 0.988 | locus YER002W, strain NOP16, active compounds read low 0.993 | locus YER015W, strain faa2, active compounds read low 1 | locus YER016W, strain bim1, active compounds read low 0.936 | locus YER110C, active compounds read low 0.99 | locus YER111C, strain swi4, active compounds read low 0.966 | locus YER155C, strain BEM2 (second series), active compounds read low 0.966 | locus YER155C, strain BEM2, active compounds read low 1 | locus YER167W, strain BCK2, active compounds read low 0.995 | locus YFR010W, strain ubp6, active compounds read low 1 | locus YGL078C, strain dbp3, active compounds read low 0.994 | locus YGL086W, strain mad1, active compounds read low 0.988 | locus YGL167C, strain pmr1, active compounds read low 0.922 | locus YGL173C, strain kem1, active compounds read low 0.998 | locus YGL227W, strain vid30, active compounds read low 0.993 | locus YGL240W, strain doc1, active compounds read low 0.991 | locus YGL248W, strain PDE1, active compounds read low 0.975 | locus YGL253W, strain hxk2, active compounds read low 0.993 | locus YGR078C, strain PAC10, active compounds read low 0.967 | locus YGR135W, strain pre9, active compounds read low 0.997 | locus YGR229C, strain SMI1, active compounds read low 0.994 and 0.978 | locus YGR252W, strain gcn5, active compounds read low 0.96 | locus YHR013C, strain ard1, active compounds read low 0.91 | locus YHR027C, strain rpn1, active compounds read low 0.994 | locus YHR030C, strain SLT2, active compounds read low 1 and 0.988 | locus YHR079C, strain IRE1 (second series), active compounds read low 0.989 | locus YHR079C, strain IRE1, active compounds read low 1.01 | locus YHR094C, strain hxt1, active compounds read low 0.998 | locus YHR129C, strain ARP1, active compounds read low 1 | locus YHR142W, strain chs7, active compounds read low 0.964 | locus YHR200W, strain rpn10, active compounds read low 0.987 | locus YIL066C, strain RNR3, active compounds read low 0.972 | locus YIL073C, strain SPO22, active compounds read low 1.07 | locus YIL125W, strain kgd1, active compounds read low 0.984 | locus YIR030C, strain dcg1, active compounds read low 0.994 | locus YJL092W, strain hpr5, active compounds read low 0.974 | locus YJL095W, strain BCK1 (second series), active compounds read low 0.982 | locus YJL095W, strain BCK1, active compounds read low 0.968 and 1.01 | locus YJL115W, strain asf1, active compounds read low 0.966 | locus YJL129C, strain trk1, active compounds read low 0.949 | locus YJL134W, strain LCB3, active compounds read low 1 | locus YJL154C, strain vps35, active compounds read low 0.969 | locus YJL164C, strain tpk1, active compounds read low 0.984 | locus YJL166W, strain qcr8, active compounds read low 0.99 | locus YJL168C, strain set2, active compounds read low 0.986 | locus YJL187C, strain SWE1 (second series), active compounds read low 0.969 | locus YJR043C, strain POL32, active compounds read low 0.997 | locus YJR066W, strain TOR1, active compounds read low 0.938 | locus YJR075W, strain HOC1, active compounds read low 0.985 and 0.996
